29 compounds from ChEMBL document CHEMBL1157539, “Thousands of chemical starting points for antimalarial lead identification” (Nature, 2010) can be followed below.

What all share (assay type): functional
The subject of assay [1] is Plasmodium falciparum. The assay is described as follows: GSK_TCMDC: Inhibition of Plasmodium falciparum 3D7 in whole red blood cells, using parasite LDH activity as an index of growth. Test compounds present at 2uM.
Assay [2] concerns Plasmodium falciparum. The assay is described as follows: GSK_TCMDC: Inhibition of Plasmodium falciparum Dd2 in whole red blood cells, using parasite LDH activity as an index of growth. Test compounds present at 2uM.
The next assay has as its system HepG2. Put plainly: GSK_TCMDC: Percent inhibition of human HepG2 cell line. Test compounds present at 10uM.

In general, Inhibition refers to the change of the read-out against control, counted positive when it falls. Low readings indicate a response near the control, high ones a response far below the control. With `CN(C)CC(=O)Nc1cccc(Nc2nccc(NCC(O)c3ccccc3)n2)c1` (configuration not stated), the values for the Inhibition in the assay with Plasmodium falciparum [1], with Plasmodium falciparum [2] and in the assay on HepG2 were 100%, 3% and 30%, respectively.
The matching figures for `Cc1ccc(Cl)cc1N1CCN(CCCNC(=O)C2CCN(c3nc4ccccc4[nH]3)CC2)CC1`: 88%, 0% and 41%.
On the same counts, the results for `COc1ccc(C)cc1NC(=O)CSc1nc2cccnc2n1C1CCCCC1` are 89%, 78% and 14%.
As to `Cc1cc(NCCCOc2ccc(Cl)cc2)nc(NCc2ccccc2)n1.Cl`, the Inhibition with Plasmodium falciparum [1] was found to be 95%; in the assay on Plasmodium falciparum [2], 20%; in the assay on HepG2, 45%.
As to `CCCOc1ccccc1-c1nc2[nH]c3c(c2c(=O)[nH]1)CCN(C)C3`, the Inhibition in the assay with Plasmodium falciparum [1] came out at 87%; in the assay with Plasmodium falciparum [2] it was 70%; with HepG2, 8%.
The matching figures for `CC[C@H](C)CNC(=O)c1cncc(-c2ccc(CNC3Cc4ccccc4C3)cc2)c1.O=C(O)C(F)(F)F`: 100%, 95% and 14%.
For `COc1ccc(NC(=O)Nc2ccc(-c3ccc(-c4nc5ccccc5[nH]4)cc3)cc2)cc1`, the Inhibition in the assay on Plasmodium falciparum [1] came out at 100%; with Plasmodium falciparum [2], 27%; with HepG2, 22%.
The matching figures for `Cc1cccc2nc(-c3ccc(-c4cccc(NC(=O)NCc5ccc(F)cc5)c4)cc3)[nH]c12`: 100%, 100% and 82%.
On the same counts, the results for `CC(=O)Nc1ccc(OCCN(Cc2ccccc2C(F)(F)F)c2ccc(C#N)c(C(F)(F)F)c2)cc1` are 100%, 81% and 8%.
On the same counts, the results for `COc1cc(Cc2cnc(N)nc2N)cc(OC)c1OCCCCC(=O)O.Cl` are 88%, 0% and 0%.
With `CC(C)CNCc1cccc(-c2cccc(CN(CCCN3CCN(C)CC3)C(=O)Nc3ccccc3)c2)c1.O=C(O)C(F)(F)F`, the Inhibition with Plasmodium falciparum [1] was 95%; in the assay with Plasmodium falciparum [2], 76%; in the assay on HepG2, 25%.
The matching figures for `COc1ccccc1CCNC(=O)c1cc(Br)cc(N2CCN(c3ccncc3)CC2)c1.O=C(O)C(F)(F)F`: 84%, 32% and 38%.
On the same counts, the results for `COc1ccc2nccc([C@@H](O)CN3CCC(NCc4ccc5c(c4)NC(=O)CO5)CC3)c2c1.Cl` are 99%, 6% and 1%.
Turning to `CN1CC[C@@H](Oc2cc(C(=O)NCc3ccc(Cl)c(Cl)c3)ccc2C(F)(F)F)C1.Cl`, the Inhibition in the assay with Plasmodium falciparum [1] was determined as 88%; in the assay on Plasmodium falciparum [2], 4%; with HepG2, 8%.
On the same counts, the results for `CCN1CCN(c2cc(C)c3cc(NC(=O)c4cccc(C(F)(F)F)c4)ccc3n2)CC1` are 100%, 85% and 24%.
The matching figures for `O=C(NCCN1CCCC1)N1CCCN(c2ncnc3cc(-c4ccc(Cl)cc4)sc23)CC1.O=C(O)C(F)(F)F`: 96%, 32% and 13%.
On the same counts, the results for `COc1ccc2ncc(F)c(CCN3CC4CCCC4(CNCc4ccc5c(n4)NC(=O)CS5)C3)c2n1.Cl` (configuration not stated) are 87%, 28% and 18%.
For the compound `CS(=O)(=O)O.FC(F)(F)COc1ccc(CNCCCCCCNCc2ccc(OCC(F)(F)F)c3ccccc23)c2ccccc12`, the values for the Inhibition in the assay on Plasmodium falciparum [1], in the assay on Plasmodium falciparum [2] and with HepG2 were 100%, 93% and 99%, respectively.
The matching figures for `CCc1nc2c(N)nc(N)nc2nc1-c1ccc(OC)cc1`: 86%, 0% and 44%.
Turning to `Cc1cc(NCc2ccc(F)cc2)nc2cc(O)ccc12`, the Inhibition stood at 98% in the assay on Plasmodium falciparum [1], 85% in the assay on Plasmodium falciparum [2] and 14% in the assay with HepG2.
The matching figures for `O=C(N[C@@H](Cc1ccccc1)[C@H](O)CNCCC(F)(F)F)c1cccc(CCC2CC2)c1`: 87%, 13% and 0%.
Turning to `CCc1ccc(O)c(-c2cc(C(=O)Nc3cccnc3)[nH]n2)c1`, the Inhibition with Plasmodium falciparum [1] worked out at 98%; in the assay on Plasmodium falciparum [2], 99%; in the assay with HepG2, 0%.
For `CCOc1cc2c(cc1OCC)C(c1cc(OC)c(O)cc1Cl)NCC2` (configuration not stated), the results for the Inhibition in the assay on Plasmodium falciparum [1], with Plasmodium falciparum [2] and in the assay on HepG2 were 100%, 97% and 15%, respectively.
On to `COC1CCC(C(=O)Nc2ccc(-c3cccc(-c4nc5cccc(C)c5[nH]4)c3)cc2)CC1` (configuration not stated), for which the Inhibition with Plasmodium falciparum [1] is on record as 97%; in the assay on Plasmodium falciparum [2], 60%; in the assay with HepG2 it was 89%.
With `O=C(O)/C=C\C(=O)O.c1cc(CN2CCCCC2)cc(OCCCNc2ccnc3ccccc23)c1`, the Inhibition in the assay with Plasmodium falciparum [1] came to 100%; in the assay on Plasmodium falciparum [2], 99%; in the assay with HepG2, 48%.
`COc1ccccc1Cn1ccnc1SCC(=O)Nc1cccc(C(F)(F)F)c1`: the results for the Inhibition in the assay with Plasmodium falciparum [1], in the assay with Plasmodium falciparum [2] and with HepG2 were 86%, 73% and 0%, respectively.
`Cc1ccc2nc(C)cc(N/N=C/c3ccccc3[N+](=O)[O-])c2c1`: the Inhibition with Plasmodium falciparum [1] turned out to be 100%; with Plasmodium falciparum [2], 100%; in the assay on HepG2 it was 5%.
For the compound `CCc1cn2c3c(cc(C(=O)N[C@@H](Cc4cccc(Cl)c4)[C@H](O)CNC4CCCCC4)cc13)N(C)S(=O)(=O)CC2.O=CO`, the figures for the Inhibition in the assay on Plasmodium falciparum [1], in the assay with Plasmodium falciparum [2] and with HepG2 were 97%, 98% and 12%, respectively.
As to `CC(C)C[C@H](NC(=O)c1cc2ccccc2s1)C(=O)N[C@H]1CCN(Cc2ccc(OCCN3CCNCC3)c3ccccc23)C1.O=C(O)C(F)(F)F`, the Inhibition with Plasmodium falciparum [1] is reported as 100%; in the assay on Plasmodium falciparum [2] it was 96%; in the assay on HepG2, 43%.
